Experimental data published in publication PMC7862700, “An all-to-all approach to the identification of sequence-specific readers for epigenetic DNA modifications on cytosine”.

Experiments:
Assay in all cases: DAPPL (digital affinity profiling via proximity ligation, sequencing); 10 mM Tris-HCl pH 7.5, 50 mM NaCl, 1 mM DTT, 4% glycerol, room temperature, 30 min; GST-TFs on glutathione beads, 16-mer random dsDNA library, 0.1% formaldehyde crosslink after washing; high values mean tight binding
Conditions in all cases: protein: recombinant; tags: N-terminal GST; dsDNA, one strand shown
ERF = biological target: T1, ERF (Homo sapiens, UniProt P50548 1-548)
T1 sequence: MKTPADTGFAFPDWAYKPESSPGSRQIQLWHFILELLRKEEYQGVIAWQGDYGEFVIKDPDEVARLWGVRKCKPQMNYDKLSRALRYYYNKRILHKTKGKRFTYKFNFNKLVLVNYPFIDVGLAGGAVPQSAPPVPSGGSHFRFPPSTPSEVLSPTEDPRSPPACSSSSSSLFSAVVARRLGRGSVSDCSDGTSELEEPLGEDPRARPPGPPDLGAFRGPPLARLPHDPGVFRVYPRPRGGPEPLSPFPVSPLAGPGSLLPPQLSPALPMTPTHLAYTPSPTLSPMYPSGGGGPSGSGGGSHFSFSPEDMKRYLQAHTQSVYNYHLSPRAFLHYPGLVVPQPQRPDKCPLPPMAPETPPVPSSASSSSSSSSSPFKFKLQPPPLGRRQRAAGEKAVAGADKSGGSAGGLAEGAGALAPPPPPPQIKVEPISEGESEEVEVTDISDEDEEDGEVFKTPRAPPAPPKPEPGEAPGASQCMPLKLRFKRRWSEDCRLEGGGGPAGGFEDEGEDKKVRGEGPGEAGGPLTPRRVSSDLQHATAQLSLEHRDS
Procedure, shortened: (§1)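 Human transcription factors fused to GST were expressed in yeast, captured on glutathione beads, given DNA barcodes and pooled with a GST-only negative control. Pools were incubated with 200 nmole of a 16-mer random double-stranded DNA library in Tris/NaCl/DTT/glycerol buffer at room temperature for 30 min. They were then washed, crosslinked with 0.1% formaldehyde, proximity-ligated (BsaI/T4 ligase, 1 h, 37 °C), PCR-amplified and sequenced on an Illumina NextSeq500. Binding signal is each 6-mer's read frequency for a factor divided by its frequency for the GST control.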

ETV3L = biological target: T2, ETV3L (Homo sapiens, UniProt Q6ZN32 1-361)
T2 sequence: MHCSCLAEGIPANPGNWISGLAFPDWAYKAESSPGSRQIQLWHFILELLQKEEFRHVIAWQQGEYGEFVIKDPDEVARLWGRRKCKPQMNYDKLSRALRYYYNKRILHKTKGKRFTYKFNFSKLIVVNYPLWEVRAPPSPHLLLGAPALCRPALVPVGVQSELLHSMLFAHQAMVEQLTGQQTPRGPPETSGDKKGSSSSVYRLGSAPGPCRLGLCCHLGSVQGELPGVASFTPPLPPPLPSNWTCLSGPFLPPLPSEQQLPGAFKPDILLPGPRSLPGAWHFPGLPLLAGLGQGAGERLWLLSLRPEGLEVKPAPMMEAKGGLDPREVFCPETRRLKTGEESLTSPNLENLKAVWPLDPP
Procedure, shortened: as §1

ETS2 = biological target: T3, ETS2 (Homo sapiens, UniProt P15036 1-469)
T3 sequence: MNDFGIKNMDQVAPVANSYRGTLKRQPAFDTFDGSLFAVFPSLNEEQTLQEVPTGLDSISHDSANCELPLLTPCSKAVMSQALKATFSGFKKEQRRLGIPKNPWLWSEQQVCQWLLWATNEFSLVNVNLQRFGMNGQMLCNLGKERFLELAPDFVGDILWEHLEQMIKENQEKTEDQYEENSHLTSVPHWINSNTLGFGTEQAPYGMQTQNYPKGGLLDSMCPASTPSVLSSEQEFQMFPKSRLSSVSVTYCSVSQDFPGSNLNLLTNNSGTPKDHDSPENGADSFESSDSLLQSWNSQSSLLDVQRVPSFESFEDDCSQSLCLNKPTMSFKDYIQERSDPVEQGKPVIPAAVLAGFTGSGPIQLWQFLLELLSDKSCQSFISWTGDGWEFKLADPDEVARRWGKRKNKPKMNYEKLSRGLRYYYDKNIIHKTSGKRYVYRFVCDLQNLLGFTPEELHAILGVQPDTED
Procedure, shortened: as §1

SPDEF = biological target: T4, SPDEF (Homo sapiens, UniProt O95238 1-335)
T4 sequence: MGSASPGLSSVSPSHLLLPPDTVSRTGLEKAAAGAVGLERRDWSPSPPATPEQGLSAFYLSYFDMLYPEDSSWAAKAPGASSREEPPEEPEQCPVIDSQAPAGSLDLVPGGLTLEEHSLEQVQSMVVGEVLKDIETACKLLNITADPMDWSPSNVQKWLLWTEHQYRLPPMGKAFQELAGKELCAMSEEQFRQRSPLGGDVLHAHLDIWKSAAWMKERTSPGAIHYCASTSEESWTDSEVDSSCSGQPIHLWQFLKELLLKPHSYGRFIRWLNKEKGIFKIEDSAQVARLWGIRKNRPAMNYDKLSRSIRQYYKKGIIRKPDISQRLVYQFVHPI
Procedure, shortened: as §1

ETV7 = biological target: T5, ETV7 (Homo sapiens, UniProt Q9Y603 1-341)
T5 sequence: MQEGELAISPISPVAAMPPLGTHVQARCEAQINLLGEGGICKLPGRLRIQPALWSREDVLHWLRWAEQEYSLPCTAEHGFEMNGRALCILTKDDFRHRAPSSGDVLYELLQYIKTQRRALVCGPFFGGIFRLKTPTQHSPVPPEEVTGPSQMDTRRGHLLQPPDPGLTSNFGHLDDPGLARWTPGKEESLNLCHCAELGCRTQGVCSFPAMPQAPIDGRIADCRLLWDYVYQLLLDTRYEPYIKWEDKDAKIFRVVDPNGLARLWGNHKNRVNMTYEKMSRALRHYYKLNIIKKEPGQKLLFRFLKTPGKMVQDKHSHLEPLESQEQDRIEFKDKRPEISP
Procedure, shortened: as §1

ELF5 = biological target: T6, ELF5 (Homo sapiens, UniProt Q9UKW6-2 1-255)
T6 sequence: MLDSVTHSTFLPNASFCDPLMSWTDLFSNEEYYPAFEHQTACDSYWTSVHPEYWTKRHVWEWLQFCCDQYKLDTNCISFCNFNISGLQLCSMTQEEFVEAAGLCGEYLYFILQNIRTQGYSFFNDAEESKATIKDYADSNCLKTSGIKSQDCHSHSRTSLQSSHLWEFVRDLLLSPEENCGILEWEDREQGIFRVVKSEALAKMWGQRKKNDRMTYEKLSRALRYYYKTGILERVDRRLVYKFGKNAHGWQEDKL
Procedure, shortened: as §1

ETV3 = biological target: T7, ETV3 (Homo sapiens, UniProt P41162-2 1-143)
T7 sequence: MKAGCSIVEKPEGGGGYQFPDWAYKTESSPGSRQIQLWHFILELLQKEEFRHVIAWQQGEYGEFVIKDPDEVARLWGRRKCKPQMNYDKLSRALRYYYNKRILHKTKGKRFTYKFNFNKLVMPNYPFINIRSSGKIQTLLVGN
Procedure, shortened: as §1

ETV6 = ETV6 (Homo sapiens, UniProt P41212 1-452)
ETV6, sequence (P41212 whole entry): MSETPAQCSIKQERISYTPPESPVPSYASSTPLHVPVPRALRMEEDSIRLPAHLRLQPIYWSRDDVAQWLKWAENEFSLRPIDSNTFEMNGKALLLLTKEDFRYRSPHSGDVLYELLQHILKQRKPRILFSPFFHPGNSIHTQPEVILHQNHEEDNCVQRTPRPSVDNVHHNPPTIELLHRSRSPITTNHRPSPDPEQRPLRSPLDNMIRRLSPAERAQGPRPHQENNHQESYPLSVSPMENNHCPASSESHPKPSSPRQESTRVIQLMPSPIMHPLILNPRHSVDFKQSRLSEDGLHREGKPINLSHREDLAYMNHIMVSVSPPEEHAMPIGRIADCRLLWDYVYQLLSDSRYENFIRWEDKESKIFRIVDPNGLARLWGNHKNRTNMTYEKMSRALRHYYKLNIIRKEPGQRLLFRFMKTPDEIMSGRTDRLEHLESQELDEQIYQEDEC
Procedure, shortened: as §1

Sequence	binding signal (ERF)	binding signal (ETV3L)	binding signal (ETS2)	binding signal (SPDEF)	binding signal (ETV7)	binding signal (ELF5)	binding signal (ETV3)	binding signal (ETV6)
AGATGC	1.23 fold enrichment (6-mer frequency, TF over GST control)	1.09 fold enrichment (6-mer frequency, TF over GST control)	1.09 fold enrichment (6-mer frequency, TF over GST control)	1.03 fold enrichment (6-mer frequency, TF over GST control)	1.03 fold enrichment (6-mer frequency, TF over GST control)	1.12 fold enrichment (6-mer frequency, TF over GST control)	1.06 fold enrichment (6-mer frequency, TF over GST control)	1.04 fold enrichment (6-mer frequency, TF over GST control)
GAAATT	1.36 fold enrichment (6-mer frequency, TF over GST control)	1.34 fold enrichment (6-mer frequency, TF over GST control)	1.35 fold enrichment (6-mer frequency, TF over GST control)	1.25 fold enrichment (6-mer frequency, TF over GST control)	1.2 fold enrichment (6-mer frequency, TF over GST control)	1.51 fold enrichment (6-mer frequency, TF over GST control)	1.32 fold enrichment (6-mer frequency, TF over GST control)	1.41 fold enrichment (6-mer frequency, TF over GST control)
CACATT	1.33 fold enrichment (6-mer frequency, TF over GST control)	1.17 fold enrichment (6-mer frequency, TF over GST control)	1.2 fold enrichment (6-mer frequency, TF over GST control)	1.18 fold enrichment (6-mer frequency, TF over GST control)	1.18 fold enrichment (6-mer frequency, TF over GST control)	1.13 fold enrichment (6-mer frequency, TF over GST control)	1.12 fold enrichment (6-mer frequency, TF over GST control)	1.15 fold enrichment (6-mer frequency, TF over GST control)
ATATGG	1.16 fold enrichment (6-mer frequency, TF over GST control)	1.3 fold enrichment (6-mer frequency, TF over GST control)	1.32 fold enrichment (6-mer frequency, TF over GST control)	1.3 fold enrichment (6-mer frequency, TF over GST control)	1.34 fold enrichment (6-mer frequency, TF over GST control)	1.27 fold enrichment (6-mer frequency, TF over GST control)	1.35 fold enrichment (6-mer frequency, TF over GST control)	1.34 fold enrichment (6-mer frequency, TF over GST control)
ATGTGT	1.15 fold enrichment (6-mer frequency, TF over GST control)	1.1 fold enrichment (6-mer frequency, TF over GST control)	1.17 fold enrichment (6-mer frequency, TF over GST control)	1.23 fold enrichment (6-mer frequency, TF over GST control)	1.09 fold enrichment (6-mer frequency, TF over GST control)	1.04 fold enrichment (6-mer frequency, TF over GST control)	1.01 fold enrichment (6-mer frequency, TF over GST control)	1.12 fold enrichment (6-mer frequency, TF over GST control)
CTCGCG	1.41 fold enrichment (6-mer frequency, TF over GST control)	1.44 fold enrichment (6-mer frequency, TF over GST control)	1.47 fold enrichment (6-mer frequency, TF over GST control)	1.4 fold enrichment (6-mer frequency, TF over GST control)	1.38 fold enrichment (6-mer frequency, TF over GST control)	1.42 fold enrichment (6-mer frequency, TF over GST control)	1.42 fold enrichment (6-mer frequency, TF over GST control)	1.36 fold enrichment (6-mer frequency, TF over GST control)
CTCAAA	1.11 fold enrichment (6-mer frequency, TF over GST control)	1.16 fold enrichment (6-mer frequency, TF over GST control)	1.2 fold enrichment (6-mer frequency, TF over GST control)	1.14 fold enrichment (6-mer frequency, TF over GST control)	1.14 fold enrichment (6-mer frequency, TF over GST control)	1.16 fold enrichment (6-mer frequency, TF over GST control)	1.2 fold enrichment (6-mer frequency, TF over GST control)	1.21 fold enrichment (6-mer frequency, TF over GST control)
